Screening data deposited in PubChem BioAssay by The Scripps Research Institute Molecular Screening Center.
This is a sample that favours compounds with a hit; in the whole collection about 2.8% have one here.
KLK7 zymogen act: activates the human kallikrein-7 zymogen; purified proKLK7, EDANS-DABCYL substrate fluorescence; 100% is mature enzyme control, 0% vehicle; AID 652039; P49862; hit rate 0.9% among 370,000; activation, % at 7 µM;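 active = activation above the mean of all tested compounds plus 3 SD, computed per campaign excluding outliers beyond control limits, cut at about 13% in these data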
Target sequence (P49862 whole entry, looked up): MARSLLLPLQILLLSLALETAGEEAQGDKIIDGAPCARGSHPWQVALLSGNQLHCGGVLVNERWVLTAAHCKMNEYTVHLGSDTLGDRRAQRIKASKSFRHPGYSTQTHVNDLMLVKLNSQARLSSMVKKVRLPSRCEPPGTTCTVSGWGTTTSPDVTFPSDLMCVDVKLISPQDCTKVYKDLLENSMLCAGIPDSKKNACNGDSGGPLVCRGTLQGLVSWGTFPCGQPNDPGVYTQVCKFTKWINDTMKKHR
SMARCA2 activ: activators of SMARCA2 function; AID 652017; activation, % at 9.1 µM; hit rate 1% among 370,000; MG213 cells, MMTV-luciferase reporter, dexamethasone, overnight; in the data active = activation above about 7.8%;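 also: 0% = vehicle wells and 100% = reference activator wells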
MsrA inh: bovine MsrA inhibition | purified bovine MsrA, absorbance read-out | AID 651718 | inhibition, % at 15.5 µM | hit rate 0.75% among 360,000;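 also: 0% = vehicle wells with enzyme and 100% = reference inhibitor wells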
MsrA act: activates bovine MsrA enzyme. purified bovine MsrA, absorbance read-out. activation, % at 10.6 µM. hit rate 0.3% among 360,000. AID 602163; in the data active = activation above about 7.5%;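 also: 0% = vehicle and 100% = reference activator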
MsrA inh confirm: bovine MsrA inhibition, confirmed; shares compounds with MsrA inh; purified bovine MsrA, absorbance read-out; inhibition, % at 15.5 µM; hit rate 41% among 2,300; AID 651822;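 also: coupled to thioredoxin reductase with NADPH and selenocystamine and DMSO as substrate; 0% = vehicle only and 100% = full effect of reference inhibitor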
SMARCA2 conf: confirmation of SMARCA2 (BRM) function activators; shares compounds with SMARCA2 activ; MG213 cells, MMTV-luciferase with dexamethasone, luminescence, overnight; MG213 cells expressing E1A, Rb sequestered; DMSO wells 0%, reference activator 100%; activation, % at 9.1 µM; hit rate 30% among 3,500; AID 652260;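 active = activation above its plate's cutoff, the mean activation of tested wells plus 3 SD, cut at about 7.9% in these data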
VP16 Luc act: counter-screen for SMARCA2 activators: GAL4-VP16 luciferase reporter activation | shares compounds with SMARCA2 activ | HEK293 GAL4-VP16 pG5luc reporter, luciferase luminescence; scaled: DMSO wells 0%, SAHA wells 100% | activation, % at 9.1 µM | hit rate 41% among 3,500 | AID 686939;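 active = activation above the solvent-only control well mean plus 3 SD, averaged across control plates, cut at about 5.2% in these data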
KLK7 act conf: confirmation of human kallikrein-7 zymogen activators; shares compounds with KLK7 zymogen act; purified proKLK7, EDANS-DABCYL substrate fluorescence; scaled: vehicle 0, mature enzyme 100; activation, % at 7 µM; hit rate 68% among 3,200;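 active = activation, as change over the incubation, above the mean of all tested compounds plus 3 SD, cut at about 13% in these data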
EDANS interfere: fluorescence interference counter-screen for KLK7 activators; hit rate 80% among 3,200; EDANS-DABCYL substrate fluorescence interference, no enzyme, 4 h; solvent 0%, active enzyme control 100%; activation, % at 7 µM; shares compounds with KLK7 zymogen act;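 active = activation above the all-compound mean plus 3 SD, ignoring values outside control-based bounds, cut at about 4.8% in these data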;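 also: value is the 4 h activation minus the activation read at time zero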
* hit, by the source's call; . = no result shown. Rule as the data show it, unless noted: active = inhibition above about 4.5%; inactive = the rest.

SMILES | KLK7 zymogen act | SMARCA2 activ | MsrA inh | MsrA act | SMARCA2 conf | VP16 Luc act | others
N#Cc1cc(C#N)c(N2CCN(c3ccccn3)CC2)nc1N | 0 | 9.1* | 4.7* | -2 | 16* | 11* | MsrA inh confirm=3
O=C(NC(=S)Nc1ccccc1N1CCOCC1)c1ccco1 | 0 | -1 | 8.0* | -2 | . | . | MsrA inh confirm=4
CN(C(=O)COC(=O)c1ccc2c(c1)OCO2)C1CCCCC1 | 1 | 9.9* | 0 | 0 | 6 | 3
Nc1ccc2nc(-c3ccccc3)sc2c1 | 63* | 4 | 4.7* | -8 | . | . | MsrA inh confirm=3;KLK7 act conf=63*;EDANS interfere=68*
CS(=O)(=O)Nc1cccc(C2=NN(C(=O)CCC(=O)O)C(c3cccs3)C2)c1 (configuration not stated) | -2 | 4 | -1 | -4 | . | .
Cc1ccc(-c2nc3ccc(Br)cn3c2Cc2cccc(F)c2)cc1 | 0 | 6 | 0 | -13 | . | .
COc1ccc(-c2cc3ccc(OC(C)C(=O)O)cc3oc2=O)cc1 (configuration not stated) | 70* | 0 | 5.7* | -7 | . | . | MsrA inh confirm=4;KLK7 act conf=70*;EDANS interfere=68*
COc1cccc(OC(C)c2ccnc3nc(/N=C/N(C)C)nn23)c1 (configuration not stated) | 3 | 1 | 3 | -10 | . | .
Cc1ccc(-c2cc(C(=O)O)c3ccccc3n2)s1 | 54* | -2 | 5.4* | -2 | . | . | MsrA inh confirm=3;KLK7 act conf=63*;EDANS interfere=71*
CN(C)/C=N/c1ncc(C(=O)c2ccccc2)s1 | 0 | 14* | 5.6* | -6 | 8.7* | 8.1* | MsrA inh confirm=4.7*
C[C@H]1COc2cc(N3CCSCC3)ccc2S(=O)(=O)N1C | -1 | -2 | . | . | . | .
Cn1c(C(=O)O)cc2c(=O)n3ccccc3nc21 | 58* | 0 | 5.3* | -8 | . | . | MsrA inh confirm=2;KLK7 act conf=71*;EDANS interfere=79*
CCOC(=O)C1(C)CCCN(C(=O)c2ccc(C)c(F)c2)C1 (configuration not stated) | 0 | -3 | 0 | 2 | . | .
COc1ccc(N2C(=O)c3ccccc3NC2c2cccnc2)cc1 (configuration not stated) | 0 | 2 | 1 | -3 | . | .
Cc1ccc(NCCC(=O)c2cccc([N+](=O)[O-])c2)cc1 | 0 | 9.4* | 0 | 0 | 8.0* | 1
O=C1c2cccc3c([N+](=O)[O-])ccc(c23)C(=O)N1c1ccccn1 | 0 | 14* | 9.2* | -8 | -16 | 6.5* | MsrA inh confirm=6.0*
OCCCN=c1cc(-c2ccccc2)oc2ccc(Cl)cc12 | 0 | 12* | 4.8* | -4 | 37* | 6.3* | MsrA inh confirm=4
Cc1[nH]c2ccccc2c1CC(=O)Nc1ccc(N(C)c2cccnc2)c(-c2ccc(F)c(F)c2)c1 | -1 | -4 | 1 | . | . | .
CCOC(=O)Nc1ccc2c(C)cc(=O)oc2c1 | -5 | 11* | 2 | -7 | 2 | 8.7*
CCN1C(=O)N(C(C)=O)[C@H]2C[C@H](C(=O)N3CCCC3)[C@H](C)[C@H](c3ccccc3)C[C@H]21 | 0 | -6 | 0 | . | . | .
COCc1[nH]nc2c1C(c1ccc(F)cc1)N(Cc1ccccc1)C2=O (configuration not stated) | 1 | -5 | -1 | . | . | .
COc1ccc2c3c(cccc13)C(=O)N(O)C2=O | 1 | 9.0* | 1 | -10 | 44* | 1
CSc1ccc(/C=N/NC(=O)c2cccc(O)c2)cc1 | 3 | 9.6* | 4.8* | -3 | 6 | 14* | MsrA inh confirm=5.6*
O=C(Nc1ccc2c(c1)ncn2-c1ccccc1)c1ccco1 | -1 | 11* | 0 | -11 | 16* | 7.9*
Cn1c(/C(C#N)=C/Nc2ccccn2)nc2ccccc21 | 55* | -2 | 6.8* | -8 | . | . | MsrA inh confirm=3;KLK7 act conf=183*;EDANS interfere=183*
SMILES | KLK7 zymogen act | SMARCA2 activ | MsrA inh | MsrA act | SMARCA2 conf | VP16 Luc act | others
CCCn1c(N)c(N(CCOC)C(=O)CSc2cc(C)c3ccccc3n2)c(=O)[nH]c1=O | 0 | 1 | 1 | 0 | . | .
CCc1ccc(C(=O)Cn2ncc(Cl)c(Cl)c2=O)cc1 | 1 | 17* | 0 | -7 | -16 | 4
COc1ccc(C2C(C(=O)Nc3c(C)cccc3C)CCC(=O)N2c2ccc(OC)cc2)cc1 (configuration not stated) | 0 | -5 | . | . | . | .
COc1ccc(COC(=O)N/N=C/c2cccs2)cc1 | 1 | 9.3* | 0 | -6 | 3 | 3
COC(=O)[C@]12C[C@H](CC(=O)N3CCOCC3)C(=O)N(CCC3=CCCCC3)C1=C[C@H](COCc1ccccc1)O[C@@H]2C | -1 | -7 | 0 | . | . | .
O=C(N/N=C/c1c[nH]c2ccccc12)c1[nH]c2ccc(Br)cc2c1-c1ccccc1 | 84* | 0 | 5.1* | -8 | . | . | MsrA inh confirm=4;KLK7 act conf=-52;EDANS interfere=-39
N#CC(C#N)=Cc1c[nH]c(=O)c(C#N)c1Nc1ccccc1 | 62* | -2 | 5.4* | -2 | . | . | MsrA inh confirm=2;KLK7 act conf=63*;EDANS interfere=62*
COc1ccc(CN(CCN2CCOCC2)C(=O)c2ccc(F)cc2F)cc1OC | 1 | -4 | . | . | . | .
CCS(=O)(=O)Nc1ccc2c(c1)C(=O)N(C)[C@@H]1CC[C@H](CC(=O)OC)O[C@H]1CO2 | 0 | 2 | . | . | . | .
Cc1[nH]nc2c1C(c1ccsc1)C1=C(CC(C)(C)CC1=O)N2 (configuration not stated) | 14* | -3 | 4.7* | -14 | . | . | MsrA inh confirm=3;KLK7 act conf=13*;EDANS interfere=17*
O=C(N/N=C/c1ccc2c(c1)OCO2)c1cccs1 | 1 | 9.2* | 6.1* | -10 | 11* | 7.8* | MsrA inh confirm=5
CCN1CC(CN(C)Cc2cn(-c3ccc(C)cc3)nc2-c2ccc(F)cc2)CC1=O (configuration not stated) | 1 | -3 | 1 | 3 | . | .
NC(=S)c1ncc(C(F)(F)F)cc1Cl | 0 | 8.6* | -1 | -4 | -3 | 1
CCN(CC)CCNc1ccc(CO)c2oc3cc(Cl)ccc3c(=O)c12 | -1 | 18* | 1 | 3 | 29* | 1
Cn1cnc([N+](=O)[O-])c1Sc1nc(N)nc2c1ncn2Cc1ccccc1 | 0 | 0 | 4 | -4 | . | .
CCOC(=O)C1=CCN(S(=O)(=O)c2ccccc2Br)C1c1ccccc1 (configuration not stated) | 0 | 3 | 2 | 6 | . | .
Nc1ccc(-c2nc3ncccc3o2)cc1 | 39* | 1 | 6.9* | -6 | . | . | MsrA inh confirm=4.6*;KLK7 act conf=58*;EDANS interfere=71*
Nc1ccccc1C#Cc1ccc2[nH]ccc2c1 | -3 | 10* | 1 | -4 | 12* | 11*
CCOC(=O)N1CCN(C(=O)c2cccn3c(=O)c4sccc4nc23)CC1 | 73* | 2 | 5.7* | -1 | . | . | MsrA inh confirm=4;KLK7 act conf=63*;EDANS interfere=69*
Cc1cccc(NC(=O)CN2C(=O)N/C(=C/c3ccc(C)o3)C2=O)c1 | 1 | 9.1* | 1 | -9 | 2 | 1
O=C(C[C@@H]1CC[C@@H]2[C@H](COC[C@H](O)CN2CCC(F)(F)F)O1)NCc1ccc2c(c1)OCO2 | 0 | -3 | 0 | . | . | .
COc1cc2c(cc1OC)-c1cc(Nc3ccccc3Br)nc(=O)n1CC2 | -37 | 13* | 7.5* | -4 | 8.6* | 16* | MsrA inh confirm=5
